Key:
[1] = target: T1, GST-Nv-NF-kB (Ser allele) (Nematostella vectensis, UniProt A7UNT2 2-411); assay: protein-binding microarray (PBM); PBM: ~300 nM protein, 6 mM HEPES pH 7.8, 80 mM KCl, 0.5 mM EDTA, 0.5 mM EGTA, 6% glycerol, 35 ng/ul poly-dIdC, 1% milk, 1 h, room temperature; Ap Aiptasia and Nv Nematostella (sea anemones) / Co Capsaspora / Aq Amphimedon (sponge) / Dm Drosophila / Hu human; RHD is the Rel homology domain; high values mean tight binding; conditions: dsDNA, one strand shown
T1 sequence: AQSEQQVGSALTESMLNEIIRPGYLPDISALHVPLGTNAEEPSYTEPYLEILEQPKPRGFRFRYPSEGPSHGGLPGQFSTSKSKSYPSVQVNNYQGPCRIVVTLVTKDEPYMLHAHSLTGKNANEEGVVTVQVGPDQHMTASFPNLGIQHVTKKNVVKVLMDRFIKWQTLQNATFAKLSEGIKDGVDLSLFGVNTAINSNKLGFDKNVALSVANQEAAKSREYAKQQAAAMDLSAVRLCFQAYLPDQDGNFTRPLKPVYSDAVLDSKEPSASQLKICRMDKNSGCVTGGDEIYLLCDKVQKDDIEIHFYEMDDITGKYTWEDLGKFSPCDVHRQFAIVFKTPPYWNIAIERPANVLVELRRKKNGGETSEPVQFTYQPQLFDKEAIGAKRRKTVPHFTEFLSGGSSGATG

GST-Hu-p50 = GST-Hu-p50 (Homo sapiens, UniProt P19838 7-356); assay: as above; conditions: dsDNA, one strand shown
Chain of GST-Hu-p50 (P19838 7-356): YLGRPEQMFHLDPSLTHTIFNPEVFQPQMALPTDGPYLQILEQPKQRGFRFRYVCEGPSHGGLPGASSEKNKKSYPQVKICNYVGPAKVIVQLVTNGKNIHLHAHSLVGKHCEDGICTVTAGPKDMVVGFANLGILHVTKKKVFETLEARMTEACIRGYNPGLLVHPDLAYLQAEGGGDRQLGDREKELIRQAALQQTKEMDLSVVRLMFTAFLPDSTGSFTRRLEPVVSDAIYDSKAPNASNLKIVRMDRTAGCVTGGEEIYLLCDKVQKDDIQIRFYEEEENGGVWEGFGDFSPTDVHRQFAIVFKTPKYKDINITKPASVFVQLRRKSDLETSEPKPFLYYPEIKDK

Sequence | binding signal [1] [z-score] | binding signal (GST-Hu-p50) [z-score]
CCGATTAACATCAAAATCTTCCCTGATGTTAATCGGGTCTTGATTCGCTTGACGCTGCTG | 6.32 | 3.8
CCGATTAACATCAGGAATTCCCATGATGTTAATCGGGTCTTGATTCGCTTGACGCTGCTG | 5.66 | 4.39
CCGATTAACATCACGGACTCCCCTGATGTTAATCGGGTCTTGATTCGCTTGACGCTGCTG | 4.46 | 3.34
CCGATTAACATCAGGGGACGGGATGATGTTAATCGGGTCTTGATTCGCTTGACGCTGCTG | 3.93 | 3.73
CCGATTAACATCAGGAGTTTACCTGATGTTAATCGGGTCTTGATTCGCTTGACGCTGCTG | 2.03 | 1.4
CCGATTAACATCAGAAAATTACCTGATGTTAATCGGGTCTTGATTCGCTTGACGCTGCTG | 5.7 | 4.34
CCGATTAACATCAATTCCCAACATGATGTTAATCGGGTCTTGATTCGCTTGACGCTGCTG | 1.63 | 1.56
CCGATTAACATCAAAGGAATCCCTGATGTTAATCGGGTCTTGATTCGCTTGACGCTGCTG | 1.78 | 1.2
CCGATTAACATCAAATGGGAATTTGATGTTAATCGGGTCTTGATTCGCTTGACGCTGCTG | 4.87 | 3.42
CCGATTAACATCACCCGGGAAAATGATGTTAATCGGGTCTTGATTCGCTTGACGCTGCTG | 4.34 | 3.07
CCGATTAACATCACACCCCCCCCTGATGTTAATCGGGTCTTGATTCGCTTGACGCTGCTG | 3.66 | 3.76
CCGATTAACATCAAACAGGGAAATGATGTTAATCGGGTCTTGATTCGCTTGACGCTGCTG | 3.74 | 2.36
CCGATTAACATCAGGAAATGCCCTGATGTTAATCGGGTCTTGATTCGCTTGACGCTGCTG | 1.15 | 2.89
CCGATTAACATCAGATTTTTCCCTGATGTTAATCGGGTCTTGATTCGCTTGACGCTGCTG | 6.27 | 3.71
CCGATTAACATCACTTTTTCCCATGATGTTAATCGGGTCTTGATTCGCTTGACGCTGCTG | 4.35 | 3.04
CCGATTAACATCAGGGAATCCTATGATGTTAATCGGGTCTTGATTCGCTTGACGCTGCTG | 4.4 | 2.72
CCGATTAACATCATGGGTGGGAATGATGTTAATCGGGTCTTGATTCGCTTGACGCTGCTG | 1.12 | 1.32
CCGATTAACATCAGGACACTCCCTGATGTTAATCGGGTCTTGATTCGCTTGACGCTGCTG | 1.43 | 1.94
CCGATTAACATCAATTCCCGTACTGATGTTAATCGGGTCTTGATTCGCTTGACGCTGCTG | 1.96 | 1.41
CCGATTAACATCAGGACACCCCCTGATGTTAATCGGGTCTTGATTCGCTTGACGCTGCTG | 3.79 | 5.24
CCGATTAACATCAGGGAATGTACTGATGTTAATCGGGTCTTGATTCGCTTGACGCTGCTG | 3.55 | 2.72
CCGATTAACATCAGGGGTTTTGATGATGTTAATCGGGTCTTGATTCGCTTGACGCTGCTG | 3.32 | 3.98
CCGATTAACATCAATTTTCCCAATGATGTTAATCGGGTCTTGATTCGCTTGACGCTGCTG | 4.62 | 3.18
CCGATTAACATCAGGCAATTCCCTGATGTTAATCGGGTCTTGATTCGCTTGACGCTGCTG | 3.97 | 3.86
CCGATTAACATCAGGGAACCCCATGATGTTAATCGGGTCTTGATTCGCTTGACGCTGCTG | 1.33 | 2.54

Sequence | binding signal [1] [z-score] | binding signal (GST-Hu-p50) [z-score]
CCGATTAACATCAGGGAGCCCCCTGATGTTAATCGGGTCTTGATTCGCTTGACGCTGCTG | 3.69 | 5.27
CCGATTAACATCACTTGGGAAACTGATGTTAATCGGGTCTTGATTCGCTTGACGCTGCTG | 2.07 | 1.38
CCGATTAACATCACCGAATTTCCTGATGTTAATCGGGTCTTGATTCGCTTGACGCTGCTG | 1.32 | 2.56
CCGATTAACATCAGGGGAACACATGATGTTAATCGGGTCTTGATTCGCTTGACGCTGCTG | 5.55 | 3.37
CCGATTAACATCAAATCATCCCCTGATGTTAATCGGGTCTTGATTCGCTTGACGCTGCTG | 6.16 | 4.63
CCGATTAACATCAACCCCCGGCTTGATGTTAATCGGGTCTTGATTCGCTTGACGCTGCTG | 2.23 | 3.29
CCGATTAACATCAGGGATTCCCATGATGTTAATCGGGTCTTGATTCGCTTGACGCTGCTG | 3.26 | 3.48
CCGATTAACATCAGGAAAACCCATGATGTTAATCGGGTCTTGATTCGCTTGACGCTGCTG | 1.48 | 2.32
CCGATTAACATCACGGGGAGTCCTGATGTTAATCGGGTCTTGATTCGCTTGACGCTGCTG | 4.29 | 3.39
CCGATTAACATCAGGACCGTCCCTGATGTTAATCGGGTCTTGATTCGCTTGACGCTGCTG | 1.36 | 2.66
CCGATTAACATCAATGCACCCCCTGATGTTAATCGGGTCTTGATTCGCTTGACGCTGCTG | 4.37 | 4.12
CCGATTAACATCAGGGGGCAAGATGATGTTAATCGGGTCTTGATTCGCTTGACGCTGCTG | 1.92 | 2.2
CCGATTAACATCAAAGTACCCCCTGATGTTAATCGGGTCTTGATTCGCTTGACGCTGCTG | 5.79 | 4.53
CCGATTAACATCAAAGGTCCCCCTGATGTTAATCGGGTCTTGATTCGCTTGACGCTGCTG | 4.32 | 3.35
CCGATTAACATCACATACTCCCCTGATGTTAATCGGGTCTTGATTCGCTTGACGCTGCTG | 4.25 | 3.33
CCGATTAACATCACTTTCCCAAATGATGTTAATCGGGTCTTGATTCGCTTGACGCTGCTG | 3.07 | 1.67
CCGATTAACATCAACCCTCCCCCTGATGTTAATCGGGTCTTGATTCGCTTGACGCTGCTG | 3.85 | 3.3
CCGATTAACATCAAAAATCCCTATGATGTTAATCGGGTCTTGATTCGCTTGACGCTGCTG | 4.2 | 4.72
CCGATTAACATCAGGGAATTGTATGATGTTAATCGGGTCTTGATTCGCTTGACGCTGCTG | 4.84 | 3.41
CCGATTAACATCAGGGAAAGGAATGATGTTAATCGGGTCTTGATTCGCTTGACGCTGCTG | 2.07 | 1.29
CCGATTAACATCAGGTAATCACCTGATGTTAATCGGGTCTTGATTCGCTTGACGCTGCTG | 2.78 | 2.85
CCGATTAACATCATGGTGGTACCTGATGTTAATCGGGTCTTGATTCGCTTGACGCTGCTG | 1.05 | 1.07
CCGATTAACATCAAATATACCCCTGATGTTAATCGGGTCTTGATTCGCTTGACGCTGCTG | 2.88 | 2.88
CCGATTAACATCACCCCTCCCCGTGATGTTAATCGGGTCTTGATTCGCTTGACGCTGCTG | 3.23 | 3.01
CCGATTAACATCACCCAACCCCCTGATGTTAATCGGGTCTTGATTCGCTTGACGCTGCTG | 3.73 | 4.28

Sequence | binding signal [1] [z-score] | binding signal (GST-Hu-p50) [z-score]
CCGATTAACATCAGGAAAAGCCCTGATGTTAATCGGGTCTTGATTCGCTTGACGCTGCTG | 1.03 | 2.56
CCGATTAACATCAAGTATTCCCATGATGTTAATCGGGTCTTGATTCGCTTGACGCTGCTG | 2.35 | 1.64
CCGATTAACATCACGGGATTTCCTGATGTTAATCGGGTCTTGATTCGCTTGACGCTGCTG | 3.47 | 3.82
CCGATTAACATCACGAAAATCCCTGATGTTAATCGGGTCTTGATTCGCTTGACGCTGCTG | 4.09 | 4.05
CCGATTAACATCATTGTCCCTTCTGATGTTAATCGGGTCTTGATTCGCTTGACGCTGCTG | 3.35 | 1.99
CCGATTAACATCAGGGGAGTACATGATGTTAATCGGGTCTTGATTCGCTTGACGCTGCTG | 3.51 | 2.47
CCGATTAACATCACCTCTTTCCCTGATGTTAATCGGGTCTTGATTCGCTTGACGCTGCTG | 3.91 | 2.44
CCGATTAACATCAAAGCATTCCCTGATGTTAATCGGGTCTTGATTCGCTTGACGCTGCTG | 2.52 | 2.12
CCGATTAACATCAGGGGGGGCACTGATGTTAATCGGGTCTTGATTCGCTTGACGCTGCTG | 3.3 | 3.87
CCGATTAACATCAAGTTTTCCCATGATGTTAATCGGGTCTTGATTCGCTTGACGCTGCTG | 5.18 | 3.3
CCGATTAACATCAGGAGTACCCCTGATGTTAATCGGGTCTTGATTCGCTTGACGCTGCTG | 2.31 | 2.81
CCGATTAACATCAAGGGATTTTCTGATGTTAATCGGGTCTTGATTCGCTTGACGCTGCTG | 5.14 | 4.49
CCGATTAACATCAATCGTCCCCCTGATGTTAATCGGGTCTTGATTCGCTTGACGCTGCTG | 4.3 | 3.44
CCGATTAACATCATTGGGAAAAATGATGTTAATCGGGTCTTGATTCGCTTGACGCTGCTG | 3.58 | 2.4
CCGATTAACATCAAAATTTCACCTGATGTTAATCGGGTCTTGATTCGCTTGACGCTGCTG | 3.88 | 3.28
CCGATTAACATCAAGGATTCCCGTGATGTTAATCGGGTCTTGATTCGCTTGACGCTGCTG | 2.82 | 2.13
CCGATTAACATCAGGGTATTTACTGATGTTAATCGGGTCTTGATTCGCTTGACGCTGCTG | 4.72 | 5.1
CCGATTAACATCAGGGAGGGTAATGATGTTAATCGGGTCTTGATTCGCTTGACGCTGCTG | 2.16 | 1.6
CCGATTAACATCAGGATTGCCCCTGATGTTAATCGGGTCTTGATTCGCTTGACGCTGCTG | 2.73 | 3.69
CCGATTAACATCAGGGAACTCCATGATGTTAATCGGGTCTTGATTCGCTTGACGCTGCTG | 1.24 | 1.7
CCGATTAACATCAAAAAGGGAAATGATGTTAATCGGGTCTTGATTCGCTTGACGCTGCTG | 6.22 | 3.72
CCGATTAACATCAGGAATATTCCTGATGTTAATCGGGTCTTGATTCGCTTGACGCTGCTG | 1.09 | 1.36
CCGATTAACATCAGAAGTTCCCATGATGTTAATCGGGTCTTGATTCGCTTGACGCTGCTG | 1.1 | 1.09

— article PMC5700166
